Several values for one entry are separate records, joined by “and”; a condition that tells them apart may be missing. Equal values may be shown once. The whole screen tested about 5,500 compounds, of which about 2,000 (36%) were called active. Not shown: some 18% with an inconclusive outcome. Cut-off read from the data, not from the text of the source: active = normalized growth mostly below about 0.91 (no sharp cut-off); inconclusive = no clear call, values can overlap the other calls; inactive = mostly above about 0.92. Some of the results follow.
Test: chemical genetic growth profiling, strain panel (AID 1159580);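 note: tested at 20 µM; growth read once vehicle control cultures reached saturation at 30 °C; 1 = growth at the plate median or of vehicle wells; lower values mean less growth of the strain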
Conditions: S. cerevisiae deletion strains, growth OD
[1] = locus YAL040C, strain CLN3, active compounds read low
[2] = locus YCL061C, strain MRC1 (second series), active compounds read low
[3] = locus YER002W, strain NOP16, active compounds read low
[4] = locus YJR075W, strain HOC1, active compounds read low
[5] = locus YMR263W, strain SAP30, active compounds read low
[6] = locus YNL153C, strain GIM3, active compounds read low
[7] = locus YNL175C, strain NOP13, active compounds read low
[8] = locus YNL197C, strain WHI3, active compounds read low
[9] = locus YNL224C, strain SQS1, active compounds read low
[10] = locus YOR083W, strain WHI5 (second series), active compounds read low
[11] = locus YPL241C, strain CIN2, active compounds read low

Measured: normalized growth

N[C@@H](CC(=O)O)C(=O)O
inactive: locus YAL013W, strain DEP1, active compounds read low 1.01 | [1] 1.09 | [2] 1.01 | [3] 1.01 | [4] 1.01 | [5] 1 | [6] 1.02 | [7] 1 | [8] 1 | [9] 0.996 | [10] 0.955 | [11] 1.01

O=c1[nH]cnc2[nH]ncc12
inactive: locus YAL021C, strain ccr4, active compounds read low 1.01 | locus YAL026C, strain drs2, active compounds read low 1 | locus YAL030W, strain snc1, active compounds read low 0.985 | [1] 1.01 | locus YBL061C, strain skt5, active compounds read low 1 | locus YBR009C, strain hhf1, active compounds read low 1 | locus YBR021W, strain FUR4, active compounds read low 1.01 | locus YBR023C, strain chs3, active compounds read low 1 | locus YBR171W, strain sec66, active compounds read low 1.01 | locus YBR229C, strain ROT2, active compounds read low 1.01 | locus YBR231C, strain swc5, active compounds read low 1.02 | locus YBR279W, strain paf1, active compounds read low 1 | locus YCL011C, strain gbp2, active compounds read low 1.01 | locus YCL016C, strain dcc1, active compounds read low 1.01 | locus YCL029C, strain bik1, active compounds read low 1.02 | [2] 0.996 | locus YCL069W, strain vba3, active compounds read low 1.01 | locus YCR088W, strain abp1, active compounds read low 0.993 | locus YDL005C, strain med2, active compounds read low 0.998 | locus YDL035C, strain GPR1, active compounds read low 0.997 | locus YDL040C, strain nat1, active compounds read low 0.988 | locus YDL074C, strain BRE1, active compounds read low 0.996 | locus YDL101C, strain DUN1, active compounds read low 1.01 | locus YDL134C, strain PPH21, active compounds read low 0.993 | locus YDL185W, strain tfp1, active compounds read low 1.02 | locus YDL192W, strain arf1, active compounds read low 1.01 | locus YDR001C, strain nth1, active compounds read low 0.992 | locus YDR069C, strain doa4, active compounds read low 1.04 | locus YDR101C, strain arx1, active compounds read low 1 | locus YDR137W, strain rgp1, active compounds read low 0.993 | locus YDR159W, strain sac3, active compounds read low 1.02 | locus YDR162C, strain NBP2, active compounds read low 1.01 | locus YDR195W, strain ref2 0.958 | locus YDR297W, strain sur2, active compounds read low 1 | locus YDR318W, strain mcm21, active compounds read low 1.01 | locus YDR334W, strain swr1, active compounds read low 1.03 | locus YDR335W, strain msn5, active compounds read low 1.01 | locus YDR388W, active compounds read low 1.02 | locus YDR392W, strain spt3, active compounds read low 0.966 | locus YDR502C, strain sam2, active compounds read low 1.01 | locus YEL003W, strain gim4, active compounds read low 1.01 | locus YEL037C, strain rad23, active compounds read low 1.01 | locus YEL061C, strain CIN8 (second series), active compounds read low 1.02 | locus YEL061C, strain CIN8, active compounds read low 1 | [3] 1 | locus YER015W, strain faa2, active compounds read low 1.01 | locus YER016W, strain bim1, active compounds read low 0.97 | locus YER110C, active compounds read low 1.03 | locus YER111C, strain swi4, active compounds read low 1 | locus YER155C, strain BEM2 (second series), active compounds read low 1.01 | locus YER155C, strain BEM2, active compounds read low 1.01 | locus YER167W, strain BCK2, active compounds read low 0.999 | locus YFR010W, strain ubp6, active compounds read low 1.01 | locus YGL078C, strain dbp3, active compounds read low 1.01 | locus YGL086W, strain mad1, active compounds read low 1 | locus YGL167C, strain pmr1, active compounds read low 1.01 | locus YGL173C, strain kem1, active compounds read low 0.998 | locus YGL227W, strain vid30, active compounds read low 1.01 | locus YGL240W, strain doc1, active compounds read low 1.04 | locus YGL248W, strain PDE1, active compounds read low 1.01 | locus YGL253W, strain hxk2, active compounds read low 0.995 | locus YGR135W, strain pre9, active compounds read low 1.01 | locus YGR252W, strain gcn5, active compounds read low 0.989 | locus YHR013C, strain ard1, active compounds read low 0.968 | locus YHR027C, strain rpn1, active compounds read low 1 | locus YHR030C, strain SLT2, active compounds read low 1.01 and 0.983 | locus YHR079C, strain IRE1 (second series), active compounds read low 1.02 | locus YHR079C, strain IRE1, active compounds read low 1.04 | locus YHR094C, strain hxt1, active compounds read low 1.03 | locus YHR129C, strain ARP1, active compounds read low 1 | locus YHR142W, strain chs7, active compounds read low 0.998 | locus YHR200W, strain rpn10, active compounds read low 1.03 | locus YIL066C, strain RNR3, active compounds read low 1.01 | locus YIL073C, strain SPO22, active compounds read low 1.04 | locus YIL125W, strain kgd1, active compounds read low 1.02 | locus YIR030C, strain dcg1, active compounds read low 1.01 | locus YJL092W, strain hpr5, active compounds read low 1.01 | locus YJL095W, strain BCK1 (second series), active compounds read low 1.01 | locus YJL095W, strain BCK1, active compounds read low 1.02 and 1.03 | locus YJL115W, strain asf1, active compounds read low 1.02 | locus YJL129C, strain trk1, active compounds read low 1.01 | locus YJL134W, strain LCB3, active compounds read low 0.999 | locus YJL154C, strain vps35, active compounds read low 1.01 | locus YJL164C, strain tpk1, active compounds read low 0.981 | locus YJL166W, strain qcr8, active compounds read low 1.02 | locus YJL168C, strain set2, active compounds read low 1.02 | locus YJL187C, strain SWE1 (second series), active compounds read low 1.02 | locus YJL187C, strain SWE1, active compounds read low 1.01 | locus YJR043C, strain POL32, active compounds read low 0.988 | locus YJR066W, strain TOR1, active compounds read low 0.974 | [4] 1.01 | locus YKL009W, strain mrt4, active compounds read low 1.02 | locus YKL068W, active compounds read low 1.01 | locus YKL085W, strain MDH1 (second series), active compounds read low 1 | locus YKL085W, strain MDH1, active compounds read low 1 | locus YKL160W, strain elf1, active compounds read low 1 | locus YKR001C, strain vps1, active compounds read low 1.01 | locus YKR026C, strain gcn3, active compounds read low 1.06 | locus YKR091W, strain srl3, active compounds read low 0.999 | locus YLL001W, strain dnm1, active compounds read low 1.01 | locus YLL026W, active compounds read low 1 | locus YLL041C, strain sdh2, active compounds read low 0.987 | locus YLR027C, strain aat2, active compounds read low 1.01 | locus YLR039C, strain RIC1, active compounds read low 1 | locus YLR058C, strain SHM2, active compounds read low 1.01 | locus YLR102C, strain apc9, active compounds read low 1.02 | locus YLR113W, strain HOG1, active compounds read low 1.02 | locus YLR221C, strain rsa3, active compounds read low 1.01 | locus YLR258W, strain gsy2, active compounds read low 1 | locus YLR262C, strain YPT6 (second series), active compounds read low 1 | locus YLR262C, strain YPT6, active compounds read low 1.04 | locus YLR268W, strain sec22, active compounds read low 1.02 | locus YLR320W, strain mms22, active compounds read low 0.992 | locus YLR330W, strain CHS5, active compounds read low 1 | locus YLR342W, strain FKS1 (second series), active compounds read low 0.982 | locus YLR342W, strain FKS1, active compounds read low 1.02 | locus YLR357W, strain rsc2, active compounds read low 0.998 | locus YLR370C, strain arc18, active compounds read low 1.01 | locus YLR371W, strain rom2, active compounds read low 1.01 | locus YLR384C, strain iki3, active compounds read low 1 | locus YLR418C, strain cdc73, active compounds read low 1.01 | locus YML016C, strain PPZ1, active compounds read low 1.01 | locus YML032C, strain rad52, active compounds read low 1.01 | locus YML120C, strain ndi1, active compounds read low 1.02 | locus YML124C, strain tub3, active compounds read low 1.02 | locus YMR058W, strain fet3, active compounds read low 1.02 | locus YMR078C, strain ctf18, active compounds read low 1.02 | locus YMR125W, strain sto1, active compounds read low 0.998 | locus YMR129W, active compounds read low 1.01 | locus YMR205C, strain PFK2, active compounds read low 0.998 | locus YMR223W, strain ubp8, active compounds read low 1.01 | locus YMR231W, strain pep5, active compounds read low 1 | [5] 0.997 | locus YMR307W, strain GAS1, active compounds read low 1.02 and 1.01 | locus YNL067W, strain RPL9B, active compounds read low 1.02 | locus YNL071W, strain lat1, active compounds read low 1.02 | [6] 1.03 | [7] 1.01 | locus YNL183C, strain NPR1, active compounds read low 0.977 | [8] 1.01 | locus YNL209W, strain ssb2, active compounds read low 0.998 | [9] 0.994 | locus YNL233W, strain BNI4, active compounds read low 1.01 | locus YNL248C, strain rpa49, active compounds read low 1.04 | locus YNL250W, strain rad50, active compounds read low 1.01 | locus YNL271C, strain bni1, active compounds read low 1.02 | locus YNL298W, strain CLA4, active compounds read low 1.01 | locus YNL307C, strain MCK1, active compounds read low 1.03 | locus YNL322C, strain KRE1 (second series), active compounds read low 0.993 | locus YNL322C, strain KRE1, active compounds read low 1.01 | locus YNR049C, strain mso1, active compounds read low 1.02 | locus YNR052C, strain pop2, active compounds read low 1.02 | locus YOL006C, strain TOP1, active compounds read low 1.05 | locus YOL012C, strain htz1 0.934 | locus YOL147C, strain pex11, active compounds read low 1.01 | locus YOR001W, strain rrp6, active compounds read low 1.05 | locus YOR061W, strain CKA2, active compounds read low 1.01 | locus YOR069W, strain VPS5, active compounds read low 1 | locus YOR070C, strain gyp1, active compounds read low 0.996 | locus YOR080W, strain dia2, active compounds read low 1.02 | [10] 1.04 | locus YOR083W, strain WHI5, active compounds read low 1.05 | locus YOR106W, strain vam3, active compounds read low 1.03 | locus YOR136W, strain idh2, active compounds read low 1.02 | locus YOR144C, strain elg1, active compounds read low 1.01 | locus YOR184W, strain ser1, active compounds read low 1.01 | locus YOR231W, strain MKK1, active compounds read low 1.03 | locus YOR265W, strain rbl2, active compounds read low 1.01 | locus YOR270C, strain vph1, active compounds read low 1.08 | locus YOR290C, strain snf2, active compounds read low 0.993 | locus YOR316C, strain cot1, active compounds read low 1.01 | locus YPL051W, strain arl3, active compounds read low 1.01 | locus YPL078C, strain atp4, active compounds read low 1.03 | locus YPL106C, strain sse1, active compounds read low 1.01 | locus YPL240C, strain hsp82, active compounds read low 1 | [11] 1 | locus YPL256C, strain CLN2, active compounds read low 1 | locus YPR119W, strain clb2, active compounds read low 1.02 | locus YPR141C, strain kar3, active compounds read low 1.03 | locus YPR163C, strain tif3, active compounds read low 1.03 | locus YPR167C, strain met16, active compounds read low 1.02 | strain wtn01, active compounds read low 1
